{"source": "the supplement of paper PMC8728848", "assay_in_all_cases": "glycan array binding signal (z-score within array); higher = stronger binding", "details_in_all_cases": "glycan notation: IUPAC condensed, linker removed", "key": {"Fuc(a1-2)Gal(b1-4)GlcNAc": {"molecular_target": "Fuc(a1-2)Gal(b1-4)GlcNAc", "method_in_brief": "(§1)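 The binding signal is a Z-score computed within each array and averaged over linkers. Arrays of the same protein sequence at different concentrations or buffers were also averaged together. Data originate from 3228 arrays in the Consortium for Functional Glycomics database, kept only where the protein sequence was available.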"}, "[1]": {"molecular_target": "Fuc(a1-2)Gal(b1-4)GlcNAc(b1-3)Gal(b1-4)GlcNAc(b1-3)Gal(b1-4)GlcNAc", "method_in_brief": "as §1"}, "[2]": {"molecular_target": "Fuc(a1-2)Gal(b1-4)[Fuc(a1-3)]GlcNAc", "method_in_brief": "as §1"}, "Fuc(a1-2)Gal6S(b1-4)Glc": {"molecular_target": "Fuc(a1-2)Gal6S(b1-4)Glc", "method_in_brief": "as §1"}, "[3]": {"molecular_target": "Fuc(a1-2)Gal6S(b1-4)GlcNAc", "method_in_brief": "as §1"}, "[4]": {"molecular_target": "Fuc(a1-2)[Gal(a1-3)]Gal(b1-4)GlcNAc", "method_in_brief": "as §1"}, "[5]": {"molecular_target": "Fuc(a1-2)[GalNAc(a1-3)]Gal(b1-3)GlcNAc(b1-2)Man(a1-3)[Fuc(a1-2)[GalNAc(a1-3)]Gal(b1-3)GlcNAc(b1-2)Man(a1-6)]Man(b1-4)GlcNAc(b1-4)GlcNAc", "method_in_brief": "as §1"}, "[6]": {"molecular_target": "Fuc(a1-2)[GalNAc(a1-3)]Gal(b1-4)GlcNAc", "method_in_brief": "as §1"}, "[7]": {"molecular_target": "Fuc(a1-3)[Gal(b1-4)]GlcNAc(b1-2)Man(a1-6)[Gal(b1-4)GlcNAc(b1-2)Man(a1-3)]Man(b1-4)GlcNAc(b1-4)GlcNAc", "method_in_brief": "as §1"}, "[8]": {"molecular_target": "Gal(a1-3)Gal(b1-3)GlcNAc(b1-2)Man(a1-3)[Gal(a1-3)Gal(b1-3)GlcNAc(b1-2)Man(a1-6)]Man(b1-4)GlcNAc(b1-4)GlcNAc", "method_in_brief": "as §1"}, "[9]": {"molecular_target": "Gal(a1-4)Gal(b1-3)GlcNAc(b1-2)Man(a1-3)[Gal(a1-4)Gal(b1-3)GlcNAc(b1-2)Man(a1-6)]Man(b1-4)GlcNAc(b1-4)GlcNAc", "method_in_brief": "as §1"}, "[10]": {"molecular_target": "Gal(a1-4)Gal(b1-4)GlcNAc(b1-2)Man(a1-3)[Gal(a1-4)Gal(b1-4)GlcNAc(b1-2)Man(a1-6)]Man(b1-4)GlcNAc(b1-4)GlcNAc", "method_in_brief": "as §1"}, "Gal(b1-3)Gal": {"molecular_target": "Gal(b1-3)Gal", "method_in_brief": "as §1"}, "Gal(b1-3)Gal(b1-4)GlcNAc": {"molecular_target": "Gal(b1-3)Gal(b1-4)GlcNAc", "method_in_brief": "as §1"}, "[11]": {"molecular_target": "Gal(b1-3)GalNAc(a1-3)[Fuc(a1-2)]Gal(b1-4)GlcNAc", "method_in_brief": "as §1"}, "[12]": {"molecular_target": "Gal(b1-3)GlcNAc(b1-3)Gal(b1-4)GlcNAc(b1-6)[Gal(b1-3)GlcNAc(b1-3)]Gal(b1-4)Glc", "method_in_brief": "as §1"}, "[13]": {"molecular_target": "Gal(b1-4)GlcNAc(a1-6)Gal(b1-4)GlcNAc", "method_in_brief": "as §1"}, "[14]": {"molecular_target": "Gal(b1-4)GlcNAc(b1-2)Man(a1-3)[GlcNAc(b1-2)Man(a1-6)]Man(b1-4)GlcNAc(b1-4)GlcNAc", "method_in_brief": "as §1"}, "[15]": {"molecular_target": "Gal3S(b1-4)[Fuc(a1-3)]Glc", "method_in_brief": "as §1"}, "[16]": {"molecular_target": "GlcNAc(a1-4)Gal(b1-4)GlcNAc(b1-3)Gal(b1-4)Glc", "method_in_brief": "as §1"}, "[17]": {"molecular_target": "GlcNAc(b1-2)[GlcNAc(b1-4)]Man(a1-3)[GlcNAc(b1-2)Man(a1-6)]Man(b1-4)GlcNAc(b1-4)GlcNAc", "method_in_brief": "as §1"}, "[18]": {"molecular_target": "GlcNAc(b1-3)Gal(b1-4)GlcNAc", "method_in_brief": "as §1"}, "[19]": {"molecular_target": "GlcNAc(b1-3)[GlcNAc(b1-4)][GlcNAc(b1-6)]GlcNAc", "method_in_brief": "as §1"}, "[20]": {"molecular_target": "Man(a1-2)Man(a1-3)[Man(a1-2)Man(a1-6)]Man", "method_in_brief": "as §1"}, "[21]": {"molecular_target": "Man(a1-2)Man(a1-3)[Man(a1-2)Man(a1-6)]Man(a1-6)[Man(a1-2)Man(a1-2)Man(a1-3)]Man", "method_in_brief": "as §1"}, "[22]": {"molecular_target": "Neu5Ac(a2-3)Gal(b1-3)GlcNAc(b1-2)Man(a1-3)[Neu5Ac(a2-3)Gal(b1-3)GlcNAc(b1-2)Man(a1-6)]Man(b1-4)GlcNAc(b1-4)GlcNAc", "method_in_brief": "as §1"}, "[23]": {"molecular_target": "Neu5Ac(a2-3)Gal(b1-3)GlcNAc(b1-3)Gal(b1-3)GlcNAc", "method_in_brief": "as §1"}, "[24]": {"molecular_target": "Neu5Ac(a2-3)Gal(b1-3)GlcNAc(b1-3)Gal(b1-4)GlcNAc", "method_in_brief": "as §1"}, "[25]": {"molecular_target": "Neu5Ac(a2-3)Gal(b1-3)[Neu5Ac(a2-3)Gal(b1-4)]GlcNAc", "method_in_brief": "as §1"}, "[26]": {"molecular_target": "Neu5Ac(a2-3)Gal(b1-4)GlcNAc(b1-2)Man(a1-3)[GlcNAc(b1-2)Man(b1-4)GlcNAc(b1-2)Man(a1-6)]Man(b1-4)GlcNAc(b1-4)GlcNAc", "method_in_brief": "as §1"}, "[27]": {"molecular_target": "Neu5Ac(a2-3)Gal(b1-4)GlcNAc(b1-2)Man(a1-3)[Neu5Ac(a2-6)Gal(b1-4)GlcNAc(b1-2)Man(a1-6)]Man(b1-4)GlcNAc(b1-4)GlcNAc", "method_in_brief": "as §1"}, "[28]": {"molecular_target": "Neu5Ac(a2-3)Gal(b1-4)[Fuc(a1-3)]GlcNAc(b1-3)Gal(b1-4)[Fuc(a1-3)]GlcNAc(b1-3)Gal(b1-4)[Fuc(a1-3)]GlcNAc", "method_in_brief": "as §1"}, "Neu5Ac(a2-6)Gal(b1-4)Glc": {"molecular_target": "Neu5Ac(a2-6)Gal(b1-4)Glc", "method_in_brief": "as §1"}, "[29]": {"molecular_target": "Neu5Ac(a2-6)Gal(b1-4)GlcNAc(b1-3)Gal(b1-4)GlcNAc(b1-3)Gal(b1-4)GlcNAc", "method_in_brief": "as §1"}, "[30]": {"molecular_target": "Neu5Ac(a2-6)Gal(b1-4)GlcNAc(b1-3)GalNAc", "method_in_brief": "as §1"}, "[31]": {"molecular_target": "Neu5Ac(a2-6)GalNAc(b1-4)GlcNAc", "method_in_brief": "as §1"}}, "note": "The sample as a whole holds a higher share of the strongest signals than the screen did.", "data": [{"binder": "Mincle (Homo sapiens), Q9ULY5 (protein) MNSSKSSETQCTERGCFSSQMFLWTVAGIPILFLSACFITRCVVTFRIFQTCDEKKFQLPENFTELSCYNYGSGSVKNCCPLNWEYFQSSCYFFSTDTISWALSLKNCSAMGAHLVVINSQEEQEFLSYKKPKMREFFIGLSDQVVEGQWQWVDGTPLTKSLSFWDVGEPNNIATLEDCATMRDSSNPRQNWNDVTCFLNYFRICEMVGINPLNKGKSL", "values": [{"measurement": "glycan array binding signal (z-score)", "setting": "Fuc(a1-2)Gal(b1-4)GlcNAc", "value": -0.329}, {"measurement": "glycan array binding signal (z-score)", "setting": "[1]", "value": 0.144}, {"measurement": "glycan array binding signal (z-score)", "setting": "[2]", "value": -0.37}, {"measurement": "glycan array binding signal (z-score)", "setting": "Fuc(a1-2)Gal6S(b1-4)Glc", "value": -0.325}, {"measurement": "glycan array binding signal (z-score)", "setting": "[3]", "value": -0.106}, {"measurement": "glycan array binding signal (z-score)", "setting": "[4]", "value": -0.111}, {"measurement": "glycan array binding signal (z-score)", "setting": "[5]", "value": 0.062}, {"measurement": "glycan array binding signal (z-score)", "setting": "[6]", "value": -0.289}, {"measurement": "glycan array binding signal (z-score)", "setting": "[7]", "value": 5.4}, {"measurement": "glycan array binding signal (z-score)", "setting": "[8]", "value": 4.69}, {"measurement": "glycan array binding signal (z-score)", "setting": "[9]", "value": 0.054}, {"measurement": "glycan array binding signal (z-score)", "setting": "[10]", "value": 3.26}, {"measurement": "glycan array binding signal (z-score)", "setting": "Gal(b1-3)Gal", "value": -0.357}, {"measurement": "glycan array binding signal (z-score)", "setting": "Gal(b1-3)Gal(b1-4)GlcNAc", "value": -0.566}, {"measurement": "glycan array binding signal (z-score)", "setting": "[11]", "value": -0.127}, {"measurement": "glycan array binding signal (z-score)", "setting": "[12]", "value": 6.4}, {"measurement": "glycan array binding signal (z-score)", "setting": "[13]", "value": -0.484}, {"measurement": "glycan array binding signal (z-score)", "setting": "[14]", "value": 0.969}, {"measurement": "glycan array binding signal (z-score)", "setting": "[15]", "value": -0.146}, {"measurement": "glycan array binding signal (z-score)", "setting": "[16]", "value": -0.295}, {"measurement": "glycan array binding signal (z-score)", "setting": "[17]", "value": -0.194}, {"measurement": "glycan array binding signal (z-score)", "setting": "[18]", "value": -0.245}, {"measurement": "glycan array binding signal (z-score)", "setting": "[19]", "value": -0.38}, {"measurement": "glycan array binding signal (z-score)", "setting": "[20]", "value": 0.813}, {"measurement": "glycan array binding signal (z-score)", "setting": "[21]", "value": 5}, {"measurement": "glycan array binding signal (z-score)", "setting": "[22]", "value": -0.71}, {"measurement": "glycan array binding signal (z-score)", "setting": "[23]", "value": -0.197}, {"measurement": "glycan array binding signal (z-score)", "setting": "[24]", "value": -0.575}, {"measurement": "glycan array binding signal (z-score)", "setting": "[25]", "value": -0.483}, {"measurement": "glycan array binding signal (z-score)", "setting": "[26]", "value": 3.33}, {"measurement": "glycan array binding signal (z-score)", "setting": "[27]", "value": 2.53}, {"measurement": "glycan array binding signal (z-score)", "setting": "[28]", "value": -0.324}, {"measurement": "glycan array binding signal (z-score)", "setting": "Neu5Ac(a2-6)Gal(b1-4)Glc", "value": -0.181}, {"measurement": "glycan array binding signal (z-score)", "setting": "[29]", "value": -0.394}, {"measurement": "glycan array binding signal (z-score)", "setting": "[30]", "value": 0.372}, {"measurement": "glycan array binding signal (z-score)", "setting": "[31]", "value": -0.184}]}]}
